Compound activity (PubChem)
D2 PAM-1: positively modulates the human D2 dopamine receptor allosterically; 0.34% of 340,000 active; potentiation, % at 10 µM; HEK293 T-REx D2, calcium flux, EC20 dopamine potentiation;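 active = potentiation over 3 SD above the plate norm, cut at about 30% in these data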; note: 0% is about no effect
Target sequence (P14416 whole entry, looked up): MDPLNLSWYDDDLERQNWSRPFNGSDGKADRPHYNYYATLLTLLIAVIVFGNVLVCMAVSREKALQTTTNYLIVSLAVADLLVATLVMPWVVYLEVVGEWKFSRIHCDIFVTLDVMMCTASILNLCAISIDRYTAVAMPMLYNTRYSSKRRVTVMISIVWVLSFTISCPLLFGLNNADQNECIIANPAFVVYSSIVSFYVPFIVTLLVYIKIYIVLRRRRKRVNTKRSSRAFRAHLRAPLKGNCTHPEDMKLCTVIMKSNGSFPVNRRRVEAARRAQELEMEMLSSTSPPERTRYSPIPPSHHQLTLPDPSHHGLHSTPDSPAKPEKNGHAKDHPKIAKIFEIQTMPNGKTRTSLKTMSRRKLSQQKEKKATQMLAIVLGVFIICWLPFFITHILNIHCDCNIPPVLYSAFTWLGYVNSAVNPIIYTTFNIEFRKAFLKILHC
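Cells plated with tetracycline inducer and held overnight at 30 C; calcium dye loaded 30–90 min at room temperature; baseline taken, compound added and read 180 s; EC20 dopamine then added and read 180 s.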
D2 antagonist: D2 dopamine receptor (human) antagonism. HEK293 TREx D2 cells, calcium flux, dopamine EC80. inhibition, % at 10 µM. 2% of 340,000 active. AID 485344; in the data active = inhibition above about 30%; inactive = below that, where a call was filed; note: 0% is about no effect
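Compounds are added to dye-loaded, induced HEK293 T-REx cells coupled to calcium release via D2; after a 3 min kinetic read an EC80 dopamine stimulus is given and fluorescence is recorded for 3 more min.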
D2 ag-1: activates the human D2 dopamine receptor | AID 485358 | HEK293 T-REx D2 cells, calcium flux agonist mode | 0.53% of 340,000 active | activation, % at 2 µM;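 active = activation over 3 SD above normal in the single-dose calcium agonist read, cut at about 30% in these data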; note: 0% is about no effect
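Tetracycline-induced HEK293 T-REx cells with force-coupled D2 receptor, plated overnight at 30 C, loaded with no-wash calcium dye. After a 10 s baseline, compound was pin-added and calcium flux read kinetically for 180 s; calcium rises flagged agonists.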
Apoferritin bind: candidate novel general anesthetic via apoferritin binding; P02791; apoferritin/1-aminoanthracene competitive binding, fluorescence; Potency, µM (doses to about 77.5 µM), for the others: at the top dose activity change, negative = displacement, most hits filed as inhibitors; 0.074% of 350,000 active; active = well fitted inhibition curve with a large enough effect; inconclusive = small, poorly fitted or top-dose-only effect; inactive = no such curve, though single readings can be large or run the other way; note: potency is the fitted concentration of half-maximal effect; % is set by controls: 0 for no effect and ±100 for the full control effect; nearly all actives have a fitted effect of over 20% in size
Target sequence (P02791 2-175 limits assumed): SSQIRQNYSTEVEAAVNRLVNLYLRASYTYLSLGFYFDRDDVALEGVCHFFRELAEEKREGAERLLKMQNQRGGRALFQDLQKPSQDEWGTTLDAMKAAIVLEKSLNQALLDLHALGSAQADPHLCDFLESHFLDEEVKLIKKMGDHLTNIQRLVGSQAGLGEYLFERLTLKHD
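10 uM apoferritin + 50% sat. 1-AMA, PBS; cpd 10 min RT; Ex380/Em535 endpoint; normalized to free probe vs complex; 4-param Hill fit; propofol titration as pos. ctrl.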
D2 PAM-2: human D2 receptor positive allosteric modulation; DiscoveRx D2 beta-arrestin cells, luminescence, 90 min; 100% = 57 uM dopamine signal; potentiation, % (test concentration not listed); 0.23% of 360,000 active; in the data active = potentiation above about 50%; inconclusive = mostly about 30% to 49%
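D2 cells co-treated with compound plus 50 nM dopamine (EC20) for 90 min at 37 deg C to detect potentiation. Beta-arrestin recruitment was read as enzyme-fragment luminescence after 1 h at ambient temperature. Full response was set by 57 uM dopamine.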
D2 ag-2: activates the human D2 dopamine receptor | P14416 | DiscoveRx PathHunter D2 beta-arrestin, luminescence, 90 min; 100% = 57 uM dopamine signal | activation, % (test concentration not listed) | 0.084% of 360,000 active | AID 624465; in the data active = activation above about 40%; inconclusive = between about 15% and that limit
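DiscoveRx PathHunter D2 beta-arrestin cells (2,100/well) attached overnight, then compound-stimulated 90 min at 37 C in HBSS/10 mM HEPES/0.1% Tween-20 buffer; beta-galactosidase complementation read by luminescence after 1 h at ambient temperature. Dopamine 57 uM final (EC100) as control.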
Numbers without * were called inactive; i = inactive; ? = inconclusive; / = no result shown; ! = not confirmed by another sample. This is a sample that favours compounds with a hit; in the whole collection about 2.5% have one here.

SMILES	D2 PAM-1	D2 antagonist	D2 ag-1	Apoferritin bind	D2 PAM-2	D2 ag-2
CN(CCC(=O)Nc1ccc2c(c1)OCO2)Cc1ccccc1	-5	-26	1	-20%	-24	-1
CC(C)CCOCC1CC2(CC(C)(c3csc(N)n3)OC2=O)C(=O)O1 (stereo unspecified)	11	-11	0	-7%	-17	-3
Cc1ccc(CNC(=O)CSc2nc3[nH]ncc3c(=O)[nH]2)cc1	17	1	1	-3%	-2	-2
CC(C)C(=O)Nc1cccc(C(=O)N2CCCCC2C)c1 (stereo unspecified)	7	-13	1	-11%	-12	-1
CCc1ccccc1NC(=S)N(CCN1CCOCC1)C1CCN(C(C)=O)CC1	1	31*	-1	-3%	-1	-4
CC1CCN(S(=O)(=O)c2ccc(S(=O)(=O)NCc3ccccc3)cc2)CC1	-5	31*	1	-3%	14	4
Oc1ccc(C2CNCCc3c2cc(O)c(O)c3Cl)cc1 (stereo unspecified)	9	-3	0	/	58*!	?
COC(=O)c1sc(NC(=S)NC(=O)c2ccccc2Cl)nc1C	15	-3	-2	1%	2	-2
COc1ccccc1C(C)NCC(=O)NCc1ccc(C)cc1 (stereo unspecified)	-28	37*	0	-10%	-16	1
COc1cccc2cc(C(C)OC(=O)Nc3ccc(C)cc3)oc12 (stereo unspecified)	-8	32*	1	0%	-21	3
COc1ccccc1/C=C/CN1CCC(n2nccc2NC(=O)CCc2ccccc2)CC1	0	35*	0	?	-13	-6
CC(=O)Nc1sc(N/N=C\c2ccco2)nc1-c1cccs1	-10	9	1	-20%	78*	?
COc1ccc(Cl)cc1NC(=O)C(C)N1Cc2ccccc2C1=O (stereo unspecified)	5	/	-1	-2%	/	/
COc1ccc(-c2nc(SC(C)C(=O)c3c(N)n(C)c(=O)n(C)c3=O)n[nH]2)cc1 (stereo unspecified)	-14	24	1	/	1	7
Cc1c(C)c2cc(Cl)c(O)c(CN(C)C)c2oc1=O	7	35*	0	i	-2	-1
CC1(C)CC(=O)C(C=Nc2ccncc2)=C(O)C1	/	/	/	/	-9	-2
Cc1cccc(NC(=O)C2CCCN(C(=O)Nc3ccc(F)cc3)C2)c1 (stereo unspecified)	1	31*	-2	-1%	-20	-4
CCOC(=O)COc1cccc2c(=O)n(CC(=O)N3CCCCC3)ccc12	5	21	0	-7%	-4	2
Cc1sc2ncnc(SCC(=O)NC3CCCC3)c2c1C	/	32*	-3	4%	-1	-2
CCC(=O)N1CCc2cc(OC)c(OC)cc2C1COc1ccccc1OC (stereo unspecified)	38*!	7	0	-2%	-3	-2
O=C(CCc1ccc(S(=O)(=O)N2CCOCC2)cc1)N/N=C/c1ccc(F)cc1F	-6	-12	0	-4%	-7	1
CCCCS(=O)(=O)N1C2=NC(C(=O)OC)=C(C(=O)OC)[C@@H]3N(C)c4ccc(OC)cc4[C@]23C[C@H]1C(=O)OC	3	34*	0	?	-4	-3
CN(C)CCNc1ncnc2c1sc1nc(N3CCCC3)c3c(c12)CC(C)(C)OC3	-18	-1	2	3%	-18	0
CCOC(=O)c1cc(NC(=O)CN2CCCC2)cc(C(=O)OCC)c1	36*	9	-2	-14%	-3	3
CC(=O)Nc1ccn(-c2ccccc2)n1	16	-4	1	-5%	-4	2
SMILES	D2 PAM-1	D2 antagonist	D2 ag-1	Apoferritin bind	D2 PAM-2	D2 ag-2
C=CCC(=O)N1CCC(n2nccc2NC(=O)CCOc2ccccc2)CC1	1	12	1	0%	-3	-2
CC(C)(Oc1ccc(Cl)cc1)C(=O)Nc1c2c(nn1C(C)(C)C)CS(=O)(=O)C2	7	-18	0	/	3	5
CCC(C)(C)NC(=O)C(c1cccn1C)N(Cc1ccc(OC)cc1)C(=O)Cn1nnc2ccccc21 (stereo unspecified)	9	30*	1	6%	-5	-1
COc1ccc(S(=O)(=O)CCC(=O)NCCc2ccc(S(N)(=O)=O)cc2)cc1	1	-7	3	5%	3	-1
CCOc1ccccc1C(=O)NC(C)c1ccc2c(c1)OCO2 (stereo unspecified)	0	40*	0	-4%	-2	-1
CCCN1Cc2cccc(C(N)=O)c2C1=O	4	-18	1	-3%	-11	-1
Cc1ccc(NC(=O)CC2SC(=O)NC2=O)cc1 (stereo unspecified)	7	-8	0	0%	-18	-9
O=S(=O)(NCC1CCCO1)c1ccc(S(=O)(=O)N(Cc2ccccn2)C2CC2)cc1 (stereo unspecified)	6	74*	0	-9%	-7	3
N/C(=N\OC(=O)c1ccc(Cl)c([N+](=O)[O-])c1)c1ccccc1	-1	-9	0	-3%	94*	12
Cc1c(Cl)cccc1N(CC(=O)N1CCCCCC1)S(C)(=O)=O	-1	-7	0	-17%	-3	0
Cc1c(C(=O)N2CCCC2)sc(NC(=O)c2ccc(Cl)cc2)c1C#N	-24	91*	0	2%	-9	-1
CNC(=O)c1sccc1-n1cccc1	0	-9	0	-13%	-19	-1
CCCCCCN(C(=O)CCCCCN1C(=O)NC(c2ccc(-c3ccccc3)cc2)C(C(=O)OCc2ccccc2)=C1C)C(C(=O)NCCCC)C1CCCCC1 (stereo unspecified)	3	23	0	-12%	/	/
CC(NC(=O)c1ccc(Cl)cc1)c1nnc(SCc2ccc([N+](=O)[O-])cc2)n1C (stereo unspecified)	-11	32*	1	-7%	-4	1
CC(C)/C=C1\CC/C(=C\c2ccc(N(C)C)cc2)C1=O	-7	27	92*	-2%	-4	-4
CC(NS(=O)(=O)c1ccccc1)C(=O)Nc1ccc(S(N)(=O)=O)cc1 (stereo unspecified)	8	-10	0	28%	8	-2
O=C(NCCN1CCc2ccccc2C1)C1CC(=O)N(C2CCCC2)C1 (stereo unspecified)	14	33*	1	6%	-28	-2
CC1=Nn2c(nc3sc4c(c3c2=O)CCCC4)SC1	5	55*	0	-4%	1	-6
CNC(=S)NC1CC2CCCC(C1)N2Cc1ccco1 (stereo unspecified)	-11	-8	-1	-4%	-21	-1
Cc1nn(-c2ccc(Cl)cc2)c2sc(C(=O)N3CCN(C(=O)c4ccco4)CC3)cc12	6	-17	1	-12%	/	/
CC1(C)CC(=O)C=C(NCCN2CCN(C(=S)Nc3ccccc3)CC2)C1	-6	3	1	8%	-13	-5
